“And” between values parts separate entries of the source, which are not always exact repeats. Equal values may be shown once. Inconclusive results are not listed. The source made the active and inactive calls. Unless noted, calls follow the shape of the full dose curve.
What was measured:
[1] = Cell Viability - Mesenchymal (AID 546; active = well fitted curve in the direction sought with a large enough effect; an effect the other way counts as inactive or inconclusive;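 also: cells exposed to compound for 40 hours before reading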); conditions: mesenchymal cells viability, qHTS; series mostly up to 91.7 µM
Summary of the method: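 AC50 values reflect the drop in intracellular ATP in a human kidney mesenchymal line derived from normal glomeruli. Treatment lasts 40 hr at 37 °C in complete medium, and the signal comes from CellTiter-Glo luminescence.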

[2] = Cellular Toxicity (caspase-3) HepG2 (AID 654; active = well fitted curve in the direction sought with a large enough effect; an effect the other way counts as inactive or inconclusive;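 also: cells exposed to compound for 16 hours before reading; 0% = DMSO alone and 100% = caspase signal from 100 µM tamoxifen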); conditions: HepG2 caspase-3 activation, luminescence, 0% = DMSO only, 100% = tamoxifen; series mostly up to 92.2 µM
Summary of the method: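 Cells plated 5 hr at 37 °C, compound added, incubated 16 hr at 37 °C. Caspase-Glo 3/7 reagent followed, 20 min at room temperature, then luminescence read. Activation scored as signal increase; AC50 from Hill fit.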

[3] = Cellular Toxicity (caspase-3) HUV-EC-C (AID 656; active = well fitted curve in the direction sought with a large enough effect; an effect the other way counts as inactive or inconclusive); conditions: HUV-EC-C cells, caspase-3 activation (apoptosis), vehicle = 0, 100 µM tamoxifen = 100%; series mostly up to 92.2 µM
Summary of the method: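 Concentration-dependent caspase 3/7 induction was assessed in HUV-EC-C cells exposed for 16 hours. Data scaled between DMSO and tamoxifen (100 uM) controls.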

[4] = biological target: Estrogen receptor (Homo sapiens) (UniProt P03372); assay: qHTS assay for small molecule agonists of estrogen receptor alpha signaling (AID 588514); conditions: ER-alpha-UAS-bla HEK293, beta-lactamase ratio, 18 h; series mostly up to 76.8 µM;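 also: 0% = vehicle only and 100% = reference agonist; nearly all actives have a fitted effect of over 70% in size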
Sequence of Estrogen receptor (Homo sapiens) (P03372 whole entry, looked up): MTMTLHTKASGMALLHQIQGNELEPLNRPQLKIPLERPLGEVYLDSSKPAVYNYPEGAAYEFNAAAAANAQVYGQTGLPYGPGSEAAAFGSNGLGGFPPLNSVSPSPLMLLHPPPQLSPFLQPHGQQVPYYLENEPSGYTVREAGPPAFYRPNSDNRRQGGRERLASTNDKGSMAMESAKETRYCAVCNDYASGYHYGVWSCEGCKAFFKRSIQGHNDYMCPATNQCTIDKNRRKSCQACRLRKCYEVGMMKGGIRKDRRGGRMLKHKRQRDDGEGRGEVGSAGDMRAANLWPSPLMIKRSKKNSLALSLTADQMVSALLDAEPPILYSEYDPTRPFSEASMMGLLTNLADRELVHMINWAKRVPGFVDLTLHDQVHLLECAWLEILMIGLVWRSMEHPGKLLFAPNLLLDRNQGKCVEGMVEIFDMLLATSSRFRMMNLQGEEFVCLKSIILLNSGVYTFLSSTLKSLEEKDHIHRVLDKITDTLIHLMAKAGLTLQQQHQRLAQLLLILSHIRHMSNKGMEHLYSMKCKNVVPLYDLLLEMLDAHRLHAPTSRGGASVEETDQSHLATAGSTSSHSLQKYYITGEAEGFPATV
Summary of the method: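 Cells were plated at 5000/well, incubated 4 hrs at 37 C, dosed with compound titration series, incubated 18 hrs at 37 C, loaded with CCF4 dye for 2 hrs at RT, then fluorescence was read.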

[5] = biological target: Glucocorticoid receptor (Homo sapiens) (UniProt P04150); assay: qHTS assay for small molecule agonists of glucocorticoid receptor signaling (AID 588532; active = well fitted curve in the direction sought with a large enough effect in the signal ratio, with a control signal flat; the % refers to the signal ratio;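 also: 100% = dexamethasone at 0.1 µM and 0% = DMSO only wells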); conditions: HeLa MMTV-bla, beta-lactamase ratio, agonist, 18 h; stronger effect = higher value; percent of dexamethasone control, DMSO zero
Sequence of Glucocorticoid receptor (Homo sapiens) (P04150 whole entry, looked up): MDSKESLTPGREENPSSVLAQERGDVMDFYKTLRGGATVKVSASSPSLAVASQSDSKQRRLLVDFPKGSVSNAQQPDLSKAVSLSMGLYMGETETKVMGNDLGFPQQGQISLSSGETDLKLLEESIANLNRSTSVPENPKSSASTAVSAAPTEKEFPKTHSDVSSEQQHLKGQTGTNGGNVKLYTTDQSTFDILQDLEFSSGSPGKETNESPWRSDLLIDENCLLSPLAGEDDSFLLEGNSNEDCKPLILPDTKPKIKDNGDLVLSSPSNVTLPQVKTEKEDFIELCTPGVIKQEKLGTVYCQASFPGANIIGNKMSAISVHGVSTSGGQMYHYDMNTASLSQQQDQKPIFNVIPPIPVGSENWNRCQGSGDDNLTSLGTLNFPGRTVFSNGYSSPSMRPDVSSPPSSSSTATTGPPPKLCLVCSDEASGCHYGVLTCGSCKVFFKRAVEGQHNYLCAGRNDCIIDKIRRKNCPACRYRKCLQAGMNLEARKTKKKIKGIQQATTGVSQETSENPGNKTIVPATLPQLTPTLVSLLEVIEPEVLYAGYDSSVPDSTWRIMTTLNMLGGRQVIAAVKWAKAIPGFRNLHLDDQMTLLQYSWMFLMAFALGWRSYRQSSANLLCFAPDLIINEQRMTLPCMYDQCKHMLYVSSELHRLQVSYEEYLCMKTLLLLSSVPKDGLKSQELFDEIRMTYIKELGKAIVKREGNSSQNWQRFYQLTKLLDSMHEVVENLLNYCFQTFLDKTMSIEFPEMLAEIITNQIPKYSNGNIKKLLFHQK
Summary of the method: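 Quantitative HTS using CellSensor MMTV-bla HeLa cells in charcoal/dextran-treated serum; compounds tested up to 92 uM. After 18 h at 37 C, CCF4 dye reported reporter induction.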

[6] = biological target: Glucocorticoid receptor (Homo sapiens) (UniProt P04150); assay: qHTS assay for small molecule antagonists of glucocorticoid receptor signaling (AID 588533; active = well fitted inhibition curve with a large enough effect in the signal ratio, with a control signal flat, not every such curve was filed as active; the % refers to the signal ratio;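 also: cells stimulated with 2 nM dexamethasone as agonist; % is scaled to controls: 0 for no effect and ±100 for the full control effect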); conditions: HeLa MMTV-bla, GRE beta-lactamase ratio, antagonist mode, 18 h; series mostly up to 76.8 µM
Summary of the method: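 Antagonist-mode qHTS: compound titrations added to GRE-bla HeLa cells, then dexamethasone 2 nM final; 18 h, 37 C. CCF4 FRET fluorescence normalized to dexamethasone and DMSO; IC50 from Hill fit.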

[7] = qHTS assay for small molecule antagonists of peroxisome proliferator-activated receptor delta signaling (AID 588535; active = well fitted inhibition curve with a large enough effect in the signal ratio, with a control signal flat, not every such curve was filed as active; the % refers to the signal ratio;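 as to max response: cells co-treated with a PPAR-delta agonist as stimulator during compound exposure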); conditions: HEK293T PPARd-UAS-bla, beta-lactamase FRET ratio, 18 h; 460 nm channel
Summary of the method: (§1)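 HEK293T PPAR-delta-UAS-bla cells, 4000/well, 2% charcoal/dextran FBS; 5 h 37 C; cpd titration; 18 h 37 C; CCF4 2 h RT; FI 460/530 nm; Hill fit → IC50, efficacy.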

[8] = biological target: Peroxisome proliferator-activated receptor delta (Homo sapiens) (UniProt Q03181); assay: as above; conditions: HEK293T PPARd-UAS-bla, beta-lactamase FRET ratio, 18 h; series mostly up to 76.7 µM
Sequence of Peroxisome proliferator-activated receptor delta (Homo sapiens) (Q03181 whole entry, looked up): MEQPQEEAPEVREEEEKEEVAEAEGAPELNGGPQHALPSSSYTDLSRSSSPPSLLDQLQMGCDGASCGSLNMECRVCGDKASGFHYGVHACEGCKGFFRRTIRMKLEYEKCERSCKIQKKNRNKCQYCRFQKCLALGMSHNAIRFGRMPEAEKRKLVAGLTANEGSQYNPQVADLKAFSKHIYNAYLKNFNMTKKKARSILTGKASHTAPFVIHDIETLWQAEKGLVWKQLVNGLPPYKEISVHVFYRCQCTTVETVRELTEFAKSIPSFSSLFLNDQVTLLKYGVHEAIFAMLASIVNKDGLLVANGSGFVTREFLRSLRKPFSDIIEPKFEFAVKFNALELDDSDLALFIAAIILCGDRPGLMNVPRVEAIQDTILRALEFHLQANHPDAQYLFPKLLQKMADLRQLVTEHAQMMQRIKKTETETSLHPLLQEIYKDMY
Summary of the method: as §1

[9] = biological target: Vitamin D3 receptor (Homo sapiens) (UniProt P11473); assay: qHTS assay for small molecule agonists of vitamin D receptor signaling (AID 588543); conditions: HEK293T VDR-UAS-bla, beta-lactamase ratio, 16 h; series mostly up to 76.8 µM;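 also: 0% = DMSO basal and 100% = reference agonist control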
Sequence of Vitamin D3 receptor (Homo sapiens) (P11473 whole entry, looked up): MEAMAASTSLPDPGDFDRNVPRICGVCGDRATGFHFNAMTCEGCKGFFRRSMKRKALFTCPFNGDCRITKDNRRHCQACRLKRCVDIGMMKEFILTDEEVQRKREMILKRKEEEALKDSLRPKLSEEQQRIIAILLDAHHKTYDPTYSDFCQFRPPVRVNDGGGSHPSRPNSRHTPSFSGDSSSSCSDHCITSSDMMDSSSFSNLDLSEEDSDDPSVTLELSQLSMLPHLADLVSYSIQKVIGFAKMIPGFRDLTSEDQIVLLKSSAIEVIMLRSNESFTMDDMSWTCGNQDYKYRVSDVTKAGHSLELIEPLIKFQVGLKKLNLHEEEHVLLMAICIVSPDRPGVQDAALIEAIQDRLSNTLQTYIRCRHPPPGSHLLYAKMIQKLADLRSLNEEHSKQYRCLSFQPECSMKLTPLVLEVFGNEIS
Summary of the method: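 Measured: β-lactamase reporter activity (CCF4, 405 nm excitation, 460/530 nm emission) in HEK293T VDR-UAS-bla cells after 16 h compound exposure at 37 °C. Normalization against 50 nM 1α,25-dihydroxyvitamin D3 and DMSO; Hill-fit EC50.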

[10] = qHTS assay for small molecule agonists of retinoid X receptor alpha signaling (AID 588544); conditions: HEK293T RXRa-UAS-bla, beta-lactamase reporter, 18 h; 530 nm emission;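 as to activation: 0% = DMSO basal wells and 100% = reference agonist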
[11] = biological target: Retinoic acid receptor RXR-alpha (Homo sapiens) (UniProt P19793); assay: as above; conditions: HEK293T RXRa-UAS-bla, beta-lactamase reporter, 18 h; series mostly up to 76.7 µM
Sequence of Retinoic acid receptor RXR-alpha (Homo sapiens) (P19793 whole entry, looked up): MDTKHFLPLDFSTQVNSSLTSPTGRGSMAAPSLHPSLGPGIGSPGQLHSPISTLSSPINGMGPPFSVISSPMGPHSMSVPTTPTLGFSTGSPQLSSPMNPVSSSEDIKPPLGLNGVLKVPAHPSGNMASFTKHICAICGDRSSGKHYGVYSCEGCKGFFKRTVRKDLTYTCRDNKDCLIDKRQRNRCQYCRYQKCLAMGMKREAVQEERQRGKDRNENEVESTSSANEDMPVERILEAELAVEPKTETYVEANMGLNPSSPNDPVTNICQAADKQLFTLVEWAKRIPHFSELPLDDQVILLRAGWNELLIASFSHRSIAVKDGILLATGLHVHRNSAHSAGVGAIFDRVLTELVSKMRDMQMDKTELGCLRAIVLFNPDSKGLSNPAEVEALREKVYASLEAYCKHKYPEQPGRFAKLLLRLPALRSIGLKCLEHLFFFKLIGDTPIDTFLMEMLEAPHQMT

[12] = biological target: Thyroid hormone receptor beta (Homo sapiens) (UniProt P10828); assay: qHTS assay for small molecule agonists of thyroid hormone receptor beta signaling (AID 588545); conditions: TR-UAS-bla GripTite HEK 293, beta-lactamase ratio, agonist mode, 18 h; series mostly up to 76.7 µM;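 also: 0% = DMSO only and 100% = 10 nM T3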
Sequence of Thyroid hormone receptor beta (Homo sapiens) (P10828 whole entry, looked up): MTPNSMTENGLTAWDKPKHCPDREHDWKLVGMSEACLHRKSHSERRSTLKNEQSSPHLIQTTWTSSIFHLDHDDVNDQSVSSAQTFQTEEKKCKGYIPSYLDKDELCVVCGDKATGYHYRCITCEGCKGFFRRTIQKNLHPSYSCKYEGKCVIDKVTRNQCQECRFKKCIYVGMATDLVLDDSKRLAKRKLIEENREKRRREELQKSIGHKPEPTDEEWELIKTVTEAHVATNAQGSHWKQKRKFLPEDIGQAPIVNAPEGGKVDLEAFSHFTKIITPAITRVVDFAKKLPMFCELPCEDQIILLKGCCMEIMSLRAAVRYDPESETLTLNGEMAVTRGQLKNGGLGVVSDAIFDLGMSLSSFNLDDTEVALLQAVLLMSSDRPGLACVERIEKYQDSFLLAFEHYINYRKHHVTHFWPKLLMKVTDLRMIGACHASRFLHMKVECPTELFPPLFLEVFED
Summary of the method: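 Stimulation of a TR-driven beta-lactamase reporter was quantified in GripTite HEK 293 cells. Compound series ran for 18 hrs; curves were normalized to T3 and DMSO controls and fitted to yield EC50.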

[13] = qHTS assay for small molecule activators of the p53 signaling pathway (AID 651743; active = well fitted activation curve with a large enough effect in the signal ratio, not every such curve was filed as active; the % refers to the signal ratio; also: % of control where 0% means no effect); conditions: HCT-116 p53RE-bla, beta-lactamase FRET ratio, 16 h; activation: stronger effect = higher value
Summary of the method: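 Read-out is fluorescence intensity from the LiveBLAzer B/G FRET substrate, added for 2 hours at room temperature after HCT-116 p53RE-bla cells had been incubated with compounds for 16 hours at 37 C.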

[14] = qHTS assay for small molecule activators of the nuclear factor-kappa B (NF-kB) signaling pathway (AID 651749; active = well fitted activation curve with a large enough effect in the signal ratio; the % refers to the signal ratio; also: % of control where 0% means no effect); conditions: NF-kB-bla ME-180 cells, beta-lactamase FRET ratio, 16 h; activation: stronger effect = higher value
Summary of the method: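 Readout: beta-lactamase reporter driven by an NF-kB response element, detected fluorescently as loss of FRET. Cells were the ME-180 line, treated 16 hr at 37C with pin-transferred compound.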

[15] = qHTS assay for small molecule disruptors of the mitochondrial membrane potential - 5 hr assay (AID 651755); conditions: JC-1-type ratio dye; series mostly up to 92.2 µM; also: % is scaled to controls: 0 for no effect and ±100 for the full control effect; nearly all actives have a fitted effect of over 40% in size
Summary of the method: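 HepG2, 2,000 cells/well, overnight attach; cpd or DMSO 5 hr, 37C/5% CO2; Mito-MPS 30 min 37C; fluor 490/535 + 540/590 nm.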

[16] = biological target: Tumor necrosis factor (Homo sapiens) (UniProt P01375); assay: qHTS assay to identify small molecules that stimulate Tumor Necrosis Factor-alpha (TNF-alpha) secretion (AID 651757; active = well fitted curve in the direction sought with a large enough effect in the signal ratio; the % refers to the signal ratio; also: 0% is about no effect); conditions: Human cells, HTRF 665/615 ratio; series mostly up to 92.2 µM
Sequence of Tumor necrosis factor (Homo sapiens) (P01375 whole entry, looked up): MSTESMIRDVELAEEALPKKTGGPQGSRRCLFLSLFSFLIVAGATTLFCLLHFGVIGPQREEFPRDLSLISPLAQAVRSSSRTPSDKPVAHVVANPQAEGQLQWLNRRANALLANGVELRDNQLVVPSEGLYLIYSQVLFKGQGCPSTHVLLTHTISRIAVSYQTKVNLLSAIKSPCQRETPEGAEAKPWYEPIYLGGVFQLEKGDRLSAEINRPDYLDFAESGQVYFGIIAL
Summary of the method: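 Read-out is HTRF, a TR-FRET sandwich of cryptate- and XL665-labeled anti-TNF-alpha antibodies detecting cytokine secreted by THP-1 cells. Cells had been incubated with test compounds at 37 C for 17 hrs beforehand.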

[17] = qHTS assay for environmental chemicals that activate the Aryl hydrocarbon Receptor (AhR) signaling pathway (AID 651777; active = well fitted curve in the direction sought with a large enough effect; an effect the other way counts as inactive or inconclusive; also: % of control where 0% means no effect; nearly all actives have a fitted effect of over 15% in size); conditions: 1A2-DRE human hepatoma cells, luciferase, 24 h; activation: stronger effect = higher value
Summary of the method: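 Reporter gene assay: hepatoma cells with DRE/CYP1A2-luciferase, 24 hr compound incubation at 37 C, 5% CO2, luminescence after One-Glo (30 min, RT).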

[18] = biological target: Peroxisome proliferator-activated receptor alpha (Homo sapiens) (UniProt Q07869); assay: qHTS assay for small molecule agonists of the peroxisome proliferator-activated receptor alpha (PPARalpha) signaling pathway (AID 651778; active = well fitted curve in the direction sought with a large enough effect; an effect the other way counts as inactive or inconclusive; also: % of control where 0% means no effect); conditions: PathHunter PPARalpha complementation, chemiluminescence, 6 h; stronger effect = higher value
Sequence of Peroxisome proliferator-activated receptor alpha (Homo sapiens) (Q07869 whole entry, looked up): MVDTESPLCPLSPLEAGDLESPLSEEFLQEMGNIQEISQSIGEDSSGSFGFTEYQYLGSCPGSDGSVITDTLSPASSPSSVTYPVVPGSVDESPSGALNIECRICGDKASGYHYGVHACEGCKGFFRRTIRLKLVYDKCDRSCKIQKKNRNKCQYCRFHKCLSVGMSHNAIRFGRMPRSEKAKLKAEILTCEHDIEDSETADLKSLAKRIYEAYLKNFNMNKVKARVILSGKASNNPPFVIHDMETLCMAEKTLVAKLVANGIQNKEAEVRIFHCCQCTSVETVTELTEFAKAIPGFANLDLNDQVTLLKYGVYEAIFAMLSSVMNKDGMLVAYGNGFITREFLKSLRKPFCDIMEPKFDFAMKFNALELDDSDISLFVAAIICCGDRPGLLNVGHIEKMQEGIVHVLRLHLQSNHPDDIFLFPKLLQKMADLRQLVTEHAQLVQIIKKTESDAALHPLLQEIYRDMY
Summary of the method: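 Chemiluminescence from complemented enzyme reported PPARalpha activation in cells after 6 hr of compound treatment at 37 C. The detection reagent was incubated for 60 min at room temperature, and compounds were scored as agonists.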

[19] = biological target: Nuclear receptor ROR-gamma (Homo sapiens) (UniProt P51449); assay: qHTS assay for small molecule antagonists of the retinoid-related orphan receptor gamma (ROR-gamma) signaling pathway (AID 651802; active = well fitted curve in the direction sought with a large enough effect; an effect the other way counts as inactive or inconclusive;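 also: CHO cells with doxycycline-induced ROR-gamma expression; luciferase reporter luminescence driven by ROR response element; % is scaled to controls: 0 for no effect and ±100 for the full control effect; nearly all actives have a fitted effect of over 60% in size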); conditions: ROR-gamma antagonist cell reporter assay; series mostly up to 92.2 µM
Sequence of Nuclear receptor ROR-gamma (Homo sapiens) (P51449 whole entry, looked up): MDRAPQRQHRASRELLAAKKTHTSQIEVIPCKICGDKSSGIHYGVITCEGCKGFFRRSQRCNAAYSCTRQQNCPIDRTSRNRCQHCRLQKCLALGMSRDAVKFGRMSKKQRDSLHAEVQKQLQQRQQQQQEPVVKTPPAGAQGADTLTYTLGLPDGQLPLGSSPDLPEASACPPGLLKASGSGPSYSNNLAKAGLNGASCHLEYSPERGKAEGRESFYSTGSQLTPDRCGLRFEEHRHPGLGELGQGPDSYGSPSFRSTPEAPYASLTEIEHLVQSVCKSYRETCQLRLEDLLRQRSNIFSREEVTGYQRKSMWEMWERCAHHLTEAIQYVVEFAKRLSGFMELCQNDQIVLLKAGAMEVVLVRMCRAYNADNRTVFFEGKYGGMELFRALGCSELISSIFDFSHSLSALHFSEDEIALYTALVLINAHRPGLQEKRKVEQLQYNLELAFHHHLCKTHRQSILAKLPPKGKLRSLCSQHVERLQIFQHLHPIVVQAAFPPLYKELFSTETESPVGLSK
Summary of the method: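 CHO, TET-inducible ROR + RORE-LUC reporter, 1536-well qHTS. Compound pinned, doxycycline added, 16hr 37C/5% CO2. ONE-Glo, 30 min RT, luminescence; signal drop scored as antagonism.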

[20] = biological target: Nuclear receptor subfamily 1 group I member 2 (Rattus norvegicus) (UniProt Q9R1A7); assay: qHTS assay for small molecule activators of the rat pregnane X receptor (rPXR) signaling pathway (AID 651751; call rule not given here; also: 0% is about no effect); conditions: rPXR reporter cells, luciferase (One-Glo), 24 h
Sequence of Nuclear receptor subfamily 1 group I member 2 (Rattus norvegicus) (Q9R1A7 whole entry, looked up): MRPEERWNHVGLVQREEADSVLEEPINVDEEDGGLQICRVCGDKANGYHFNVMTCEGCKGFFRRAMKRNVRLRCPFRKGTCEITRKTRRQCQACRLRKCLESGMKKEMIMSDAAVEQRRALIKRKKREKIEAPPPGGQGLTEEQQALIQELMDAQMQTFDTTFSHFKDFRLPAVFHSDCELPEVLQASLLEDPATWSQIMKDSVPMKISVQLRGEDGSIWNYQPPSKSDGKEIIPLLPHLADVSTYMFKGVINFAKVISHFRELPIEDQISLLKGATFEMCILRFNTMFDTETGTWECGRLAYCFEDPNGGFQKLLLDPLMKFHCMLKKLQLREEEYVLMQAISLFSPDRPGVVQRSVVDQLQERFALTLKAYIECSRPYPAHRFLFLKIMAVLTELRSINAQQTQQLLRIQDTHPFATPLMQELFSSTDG

Cc1ccccc1O
-16.4% and 2.5%: max response [10]
inactive: outcome [1] | outcome [2] | outcome [3] | Potency [4] | activation [5] 1.9% and -0.638% | Potency [6] | outcome [8] | Potency [9] | outcome [11] | Potency [12] | activation [13] -4.62% and -1.52% | activation [14] 0.871% and 6.75% | Potency [15] | outcome [16] | activation [17] -0.175% and -0.566% | max response [18] -1.66% and -0.689% | Potency [19] | max response [20] 0.289% and -3.94%
12.8% and 44.7%: max response [7]
